Sampled rows, rich in hits. Any-hit rate of the full collection: about 4.4%.
USP1 inh: inhibitors of human USP1/UAF1 deubiquitinase | recombinant USP1/UAF1, Ub-Rhodamine cleavage fluorescence | Potency, µM (highest dose often 57.1 µM), actives largely listed as inhibitors | hit rate 0.23% among 390,000 | AID 743255; active = well fitted inhibition curve with a large enough effect; inconclusive = small, poorly fitted or top-dose-only effect; inactive = no such curve, though single readings can be large or run the other way; note: nearly all actives have a fitted effect of over 60% in size
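High-throughput fluorogenic screen: 1nM USP1/UAF1 complex, Ub-Rho substrate 150nM final, 50mM HEPES pH 7.8 with 0.5mM EDTA, 0.1 mg/ml BSA, 1mM TCEP and 0.01% Tween-20.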
D1 antagonist: human D1 dopamine receptor antagonism | P21728 | HEK293 TREx D1 cells, calcium flux, dopamine EC80; stronger effect = lower value | activity change, negative = inhibition, % at 10 µM | hit rate 3.2% among 360,000; in the data active = activity change below about -30%
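Cells carrying a force-coupled, tetracycline-inducible human D1 receptor report calcium flux. Each well gets a 10 s baseline, compound with 180 s monitoring, then an EC80 dopamine stimulus with a second 180 s kinetic read.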
TRHR ag: TRH receptor (human) agonism; AID 493084; hit rate 0.18% among 360,000; activation, % at 2 µM; TRHR cells, calcium flux fluo-8, FDSS agonist mode; P34981
Target sequence (P34981 whole entry, looked up): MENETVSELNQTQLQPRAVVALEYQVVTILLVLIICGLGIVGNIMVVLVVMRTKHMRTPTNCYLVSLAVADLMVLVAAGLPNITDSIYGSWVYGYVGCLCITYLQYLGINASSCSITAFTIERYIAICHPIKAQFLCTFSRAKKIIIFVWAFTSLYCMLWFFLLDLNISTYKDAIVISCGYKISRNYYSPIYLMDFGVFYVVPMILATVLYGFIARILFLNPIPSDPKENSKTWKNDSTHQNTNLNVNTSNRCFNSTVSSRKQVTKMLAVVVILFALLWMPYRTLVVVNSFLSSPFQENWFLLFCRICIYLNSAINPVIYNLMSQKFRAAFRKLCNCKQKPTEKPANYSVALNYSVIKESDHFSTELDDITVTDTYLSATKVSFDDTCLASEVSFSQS
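In this calcium-flux screen, cells bearing human TRHR are dye-loaded with fluo-8, baselined for 10 cycles, then exposed to library compounds; positive kinetic calcium responses during the agonist phase mark hits, with TRH as control.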
D1 agonist: activates the human D1 dopamine receptor. hit rate 1% among 360,000. HEK293 T-REx D1 cells, calcium flux, agonist mode. activation, % at 2 µM. P21728
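Tetracycline-induced HEK293 TREx D1 cells, force-coupled to calcium signalling, were dye-loaded with a no-wash calcium kit. Compound was pin-added after a 10 s baseline. Fluorescence was read kinetically at 1 cycle/s for 180 s, with calcium rises flagged as agonism.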
TRHR PAM: TRH receptor (human) allosteric enhancement; AID 493056; hit rate 0.66% among 360,000; enhancement, % at 2 µM; TRHR cells, fluo-8 calcium fluorescence, EC20 TRH enhancement; P34981; in the data active = enhancement above about 30%
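TRHR-expressing cells loaded with fluo-8 calcium dye were read kinetically (ex 480/em 530) during compound addition, then stimulated with an EC20 of TRH (10 nM final). Enhancement of the Gq-mediated intracellular calcium response was scored.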
D1 potentiator: human D1 dopamine receptor positive modulation; potentiation, % at 10 µM; HEK293 TREx D1 cells, calcium flux, dopamine EC20 potentiation; P21728; AID 504651; hit rate 0.036% among 360,000; in the data active = potentiation above about 30%
Of the large screens only hits and unclear results are named; the others gave an inactive call; ! = a repeat was not active. Cut-off read from the data, not from the text of the source, unless noted: active = activation above about 30%; inactive = the rest.

CCOc1ccc(NC(=O)c2oc3ccccc3c2NC(=O)C(C)Oc2ccccc2)cc1 (configuration not stated)	none
COc1c(/C=N/Nc2ccc([N+](=O)[O-])cc2[N+](=O)[O-])c(C)nn1-c1ccccc1	D1 antagonist -33.1
Cc1ccc(CSc2nnc3[nH]c(=O)cc(C)n23)cc1	none (no result: D1 antagonist)
COc1c(C(=O)Nc2ccc(CN3CCOCC3)cc2)cc2ccccc2c1Br	D1 antagonist -30.7
CSCCCNC(=S)N1CCN(c2ccc(C(C)=O)cc2)CC1	D1 antagonist -33
N#CC1=C(N)NC(SCC(=O)O)=C(C#N)C12CCCC2	none
COc1ccc(CCNc2nc(C)nc3c2nnn3Cc2ccccc2)cc1	D1 antagonist -56.7
COc1cccc(-n2c(SCc3ccc(F)cc3)nc3c([nH]c4ccccc43)c2=O)c1	none
CCN(CC)CCOC(=O)c1ccc(NC(=O)CCCN2C(=O)/C(=C\c3cccs3)SC2=S)cc1	D1 antagonist -66
Cc1noc(C)c1COC(=O)CCc1nc2ccccc2s1	D1 antagonist -31.6
Nc1cc(S(=O)(=O)Nc2ccc(Cl)cc2)ccc1N1CCOCC1	none
Cc1cc(/C=C(\C#N)C(=O)NCC2CCCO2)c(C)n1-c1ccc(Cl)cc1 (configuration not stated)	D1 antagonist -35
Cc1nc(-c2ccc(S(=O)(=O)NCc3ccc(N(C)C)cc3)cc2)co1	none
CCCOc1ccc2ccccc2c1/C=N/n1cnnc1	USP1 inh inconclusive
Cc1nc2ccccn2c1C(=O)/C=C/c1cccc([N+](=O)[O-])c1	none
O=C(CN1CCC(n2nnc3cc(F)ccc32)CC1)Nc1ccccc1N1CCOCC1	D1 antagonist -71
CCOC(=O)N1CCN(S(=O)(=O)c2ccc(C(=O)N(CCN(C)C)c3nc4ccc(Cl)cc4s3)cc2)CC1	D1 antagonist -33
Cc1csc(NC(=O)CSc2nc3ccccc3c3c2CCCC3)n1	TRHR PAM 35.6
CC1CCCN(CCCNC(=O)c2ccc3c(c2)N(Cc2ccc(Cl)cc2)C(=O)c2ccccc2S3(=O)=O)C1 (configuration not stated)	D1 antagonist -35, D1 agonist 60
CCN(CC)S(=O)(=O)c1ccc(NC(=O)c2cc3ccc4cccnc4c3[nH]2)cc1	none
Cc1ccc(S(=O)(=O)N(C)c2ccc(OCC(=O)Nc3nc(-c4ccccc4)cs3)cc2)cc1	D1 antagonist -37
CN(C)c1ccc(C(CNC(=O)c2ccc(C(C)(C)C)cc2)N2CCCC2)cc1 (configuration not stated)	USP1 inh inconclusive, D1 agonist 37.5
CCc1ccc(-n2nc(C)c3c(C)cc(=O)n(CC(=O)Nc4cc(Cl)ccc4OC)c32)cc1	none
CC(=O)C1=NOC2C(=O)N(c3ccc(Cl)cc3)C(=O)C12 (configuration not stated)	D1 agonist 50.5
COc1cc(NS(C)(=O)=O)ccc1Nc1c2ccccc2nc2ccccc12	D1 antagonist -49
CCOC(=O)N1CCN(S(=O)(=O)c2ccc(C(=O)N(CCCN(C)C)c3nc4ccc(OC)cc4s3)cc2)CC1	none
CCn1c2cc(C)sc2c2cnn(Cc3ccccc3F)c(=O)c21	none (no result: USP1 inh)
Cc1cc(C)c2nc(N(CCCN(C)C)C(=O)c3ccc4c(c3)CCCC4)sc2c1	TRHR PAM 33
CCCN(CCC)CC(O)Cn1c2ccccc2c2ccccc21 (configuration not stated)	D1 agonist 31
COc1cc(C2c3c(oc4ccccc4c3=O)C(=O)N2c2nncs2)cc(OC)c1OC (configuration not stated)	none
COc1cc(OC)c(Nc2c3c(nc4nc(-c5cccs5)nn24)CCCC3)cc1Cl	USP1 inh inconclusive
Cc1ccc(Cn2c(CNS(=O)(=O)c3c(C)cc(C)cc3C)nc3cccnc32)cc1	none
Cc1ccccc1C(=O)N=c1ccn(-c2nc3ccccc3nc2NS(=O)(=O)c2ccccc2)cc1	USP1 inh inconclusive, D1 agonist 39
CNC(=S)/N=C/NOCc1ccc(Cl)cc1Cl	USP1 inh inconclusive, D1 antagonist -39
CC(Oc1ccc(Br)cc1)C(=O)NCC(C)(C)N1CCOCC1 (configuration not stated)	none
COc1ccc(C(=O)N(Cc2ccco2)Cc2cccs2)cc1	none (no result: USP1 inh)
O=C(Cc1ccccc1)Nc1c(C(=O)N2CCN(c3ccc(F)cc3)CC2)oc2ccccc12	USP1 inh inconclusive, D1 antagonist -43.0
CCc1ccc(S(=O)(=O)Nc2cc(SCC(=O)O)c(O)c3ccccc23)cc1	USP1 inh inconclusive
N#CC1=C(N)NC(SCc2ccc(F)cc2)=C(C#N)C12CCCCC2	D1 antagonist -31.0
CCOC(=O)c1c(C)[nH]c(C)c1S(=O)(=O)NCC(=O)Nc1cccc(SC)c1	none
COc1ccc(C(C(=O)NCc2ccccc2)N(C(=O)Cn2nnc3ccccc32)c2ccc(F)cc2)cc1 (configuration not stated)	none
CCOC(=O)c1ccccc1NC(=O)C(=O)Nc1ccc2nc3n(c(=O)c2c1)CCCCC3	none
CC(=O)N1CCc2cc(Br)cc(S(=O)(=O)CCC(=O)N3CCN(c4ccc(F)cc4)CC3)c21	none
CCc1cccc(NC(=O)Cn2c(=O)n(CCC(=O)NCc3ccccc3Cl)c(=O)c3sccc32)c1	USP1 inh inconclusive
Cc1ccc(-c2nnc(Nc3ccccc3)c3ccccc23)cc1S(=O)(=O)NCC1CCCO1 (configuration not stated)	none
Cc1cccc(N(CC(=O)N/N=C/c2cc([N+](=O)[O-])ccc2Cl)S(C)(=O)=O)c1C	D1 antagonist -45
Cn1nnnc1SCCCNCc1ccc(-c2cccc(Cl)c2)o1	D1 antagonist -57, D1 agonist 100
COc1ccccc1NC(=O)c1c(C)cc(C)nc1SCC(=O)Nc1ccc(C)c(C)c1	none
CCc1sc(Nc2cccc(C)c2C)nc1-c1cc2cccc(OC)c2oc1=O	none
CCN(CC)c1nc2ccccc2nc1C(=O)Nc1ccc(C(C)=O)cc1	none
COc1ccc(NC(=O)CSc2nc(-c3ccc(OC)cc3)[nH]c2-c2ccc(OC)cc2)cc1	none
COC(=O)C1=C(C)N(Cc2ccccc2)C(=NCC(C)C)N[C@H]1c1cccc(F)c1	D1 antagonist -41, D1 agonist 82
CC(=O)NC(c1cc(F)c2cccnc2c1O)C(C)C (configuration not stated)	none (no result: USP1 inh)
Cc1cccc(C)c1N(CC(O)Cn1c2ccccc2c2ccccc21)S(C)(=O)=O (configuration not stated)	D1 antagonist -36
CC(=O)Nc1ccc(NC2=C(Cl)C(=O)c3ccccc3C2=O)cc1	USP1 inh inconclusive, D1 antagonist -58.1
Cc1ccc(C(=O)c2oc3ccccc3c2NC(=O)COc2ccccc2Cl)cc1	none
COc1ccc(C23CC4CC(CC(C4)C2)C3)cc1C(=O)NCCN(C)C	D1 agonist 39
Cc1ccc(NC(=S)NCCSc2ccc(Cl)cc2)c(C)c1	D1 antagonist -33
Cc1ccc(CN2C(=O)c3ccccc3CC2(C)C(=O)NC2CCCCC2)cc1 (configuration not stated)	none
Clc1ccc2[nH]c3c(N4CCC5(CC4)OCCO5)ncnc3c2c1	D1 antagonist -35.0
CCOc1ccc(OCC)c(NC(=O)C2CCN(S(=O)(=O)c3ccc4c(c3)CC(C)N4C(C)=O)CC2)c1 (configuration not stated)	D1 antagonist -35!
O=C(O)c1ccccc1C1=Nc2ccc(O)cc2Oc2cc(O)ccc21	USP1 inh 28µM
Cc1c(C(=O)Nc2ccncc2)sc2nc(-c3ccccc3)cn12	D1 antagonist -34
O=C(Cn1cc(SCc2ccc(Cl)cc2)c2ccccc21)N1CCCC1	none
COc1ccc(C(=O)NCC(c2ccc(N(C)C)cc2)N2CCCC2)cc1 (configuration not stated)	none
